Luc counter – Kinase-Glo luciferase inhibition (counter-screen) | Q27757 | Kinase-Glo luciferase, ATP luminescence, 8 min | Potency, µM (series often up to 38.3 µM), inactives show at the top dose activity change, negative = inhibition, most hits filed as inhibitors | 200,000 tested, 0.28% active | AID 1379; note: nearly all actives have a fitted effect of over 60% in size
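Inhibition of Kinase-Glo luciferase light generation was assessed at 10 uM ATP in pH 7.2 imidazole buffer, with luminescence measured after eight minutes at ambient temperature.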
Gal4-VP16 FLuc – counter-screen for ROR gamma inhibitors: Gal4-VP16 reporter; Potency, µM (series often up to 53.6 µM), for the others: top-dose activity, negative = inhibition, hits mostly inhibitors; Drosophila S2 Gal4-VP16 UAS-luciferase, luminescence, 20 h; 310,000 tested, 3.5% active;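 note: Gal4-VP16 expression switched on by copper sulfate through the metallothionein promoter; nearly all actives have a fitted effect of over 50% in size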
RORgamma inh – inhibitors of mouse ROR gamma transcriptional activity | AID 2551 | Potency, µM (titrated, usually from 53.6 µM), for the others: at the highest dose activity change, negative = inhibition, most hits filed as inhibitors | 310,000 tested, 5.4% active | Drosophila S2 Gal4-RORgamma UAS-luciferase reporter, 20 h; note: nearly all actives have a fitted effect of over 60% in size
Target sequence (P51450 whole entry, looked up, the tested form may be a part): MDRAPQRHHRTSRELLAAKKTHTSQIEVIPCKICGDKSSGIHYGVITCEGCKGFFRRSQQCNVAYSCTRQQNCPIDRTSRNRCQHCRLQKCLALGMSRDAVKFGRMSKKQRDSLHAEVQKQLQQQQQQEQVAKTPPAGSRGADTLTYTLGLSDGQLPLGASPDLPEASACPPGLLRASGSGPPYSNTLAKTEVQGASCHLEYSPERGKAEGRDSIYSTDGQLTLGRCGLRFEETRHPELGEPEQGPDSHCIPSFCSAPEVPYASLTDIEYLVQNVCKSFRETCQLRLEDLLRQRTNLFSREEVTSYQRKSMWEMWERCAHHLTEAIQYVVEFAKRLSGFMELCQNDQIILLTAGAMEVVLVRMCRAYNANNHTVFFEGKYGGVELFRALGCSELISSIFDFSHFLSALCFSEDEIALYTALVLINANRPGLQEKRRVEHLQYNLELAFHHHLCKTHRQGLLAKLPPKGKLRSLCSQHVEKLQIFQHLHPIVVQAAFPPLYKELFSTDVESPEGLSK
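In this cell-based reporter format, copper sulfate (700 uM final) drives Gal4–ROR gamma fusion expression from a metallothionein promoter in Drosophila Schneider cells; compounds preincubated 1 hr, reporter read after 20 hr at ambient temperature.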
Numbers without * were called inactive; ? = inconclusive; / = no result shown; [ ] = dose if it differs, or a comment. The list is not random: actives were taken first. Their share in the collection is about 6.2%. Calls come from the whole dose curve; as a rule, active = well fitted curve in the direction sought with a large enough effect; inconclusive = small, poorly fitted or top-dose-only effect, or another doubt; inactive = no such curve, though single readings can be large; an effect the other way counts as inactive or inconclusive. % is set by controls: 0 for no effect and ±100 for the full control effect; potency is the fitted concentration of half-maximal effect.

SMILES	Luc counter	Gal4-VP16 FLuc	RORgamma inh
CCOC(=O)c1c(S(=O)(=O)Nc2ccccn2)c(C)n(C)c1C	/	-2%	-3%
COc1cc(C2C(C#N)=C(N)Oc3c2c(-c2ccccc2)nn3-c2ccccc2)cc(OC)c1OC (stereo not drawn)	1%	7%	15%[10 µM]
C=CCn1c(SCC(=O)N2CCOCC2)nc2scc(-c3ccco3)c2c1=O	12%	?	?
COCCNC(=O)CN1CCC(NC(=O)c2ccco2)CC1	-1%	?	13µM*
C=CCOC(=O)[C@H](O)[C@@H](O)C(=O)OCC=C	-1%	1%	-1%
COn1c(SC(C)C)nc2ccccc2c1=O	-1%	5%	?
O=C(CCn1c(=S)[nH]c2ccccc2c1=O)N1CCCCC1	/	-14%	13%
CC12CCC(C[N+](C)(CCC[N+](C)(C)C)C1)C2(C)C (stereo not drawn)	/	5%	2%
O=C(N/N=C/c1ccccc1O)C1SCCCS1	4%	5µM*	0.79µM*
Cc1ccc(C)c(NC(=O)C(=O)NCCc2c[nH]c3ccccc23)c1	-1%	-15%	?
CCC(CC)C(=O)NCc1ccc(Cl)cc1	1%	-4%	1%
O=C(COC(=O)c1cccc(S(=O)(=O)N2CCc3ccccc32)c1)Nc1ccc(Cl)cn1	-1%	0%	15%
CNC(=S)N1N=C(c2ccc(OC)cc2)CC1c1ccc(N(C)C)cc1 (stereo not drawn)	-3%	?	13µM*
O=C(N/N=C/c1ccc(-c2ccc([N+](=O)[O-])cc2)o1)c1cccnc1	/	0%	11µM*
Cn1cccc1/C=C1\Cc2ccccc2C1=O	11µM*	-6%	1%
C=CCC1NS(=O)(=O)OCC1C(C)C (stereo not drawn)	/	-2%	7%
COc1cccc2cc(C(C)N(CCCN3CCOCC3)C(=S)Nc3cccc(C)c3)oc12 (stereo not drawn)	2%	-6%	?
COc1cc(/C=N/Nc2nc(Nc3ccccc3)nc(N3CCOCC3)n2)ccc1OC(=O)c1ccco1	-2%	5%	-22%
Cc1ccc(-c2c(C(=O)N/N=C/c3ccsc3)nnn2-c2nonc2N)cc1	/	20µM*	7.1µM*
Cc1ccc(/C=N/Nc2ccnc3cc(Cl)ccc23)c(C)c1	2%	8.9µM*	?
Cc1nc(SCC(=O)NCc2ccco2)c2c(C)c(C)sc2n1	-1%	22%	-25%
Cc1cccc(-n2c(C)cc(/C=N/n3cnnc3)c2C)c1	-2%	20µM*	?
Cc1ccc2c(c1)N(CC(=O)NCCCN1CCN(C)CC1)C(=O)CO2	/	1%	0%
Oc1ccc(C2=NNC(=NCc3ccc4c(c3)OCO4)SC2)c(O)c1	0%	?	1.6µM*
O=S(=O)(c1cccs1)N1CCC(CO)(Cc2ccc(Cl)cc2)CC1	0%	?	37%
SMILES	Luc counter	Gal4-VP16 FLuc	RORgamma inh
COCCNC(=O)C(=O)N/N=C/c1ccc(C(=O)OC)cc1	-3%	-11%	0%
O=C(Nc1cccc(C(F)(F)F)c1)Oc1ccc(Cl)c2cccnc12	/	1µM*	0.5µM*
Cc1ccc([S+](=O)([O-])N(c2ccccc2)[S+](=O)([O-])C(F)(F)F)cc1	-2%	-3%	-21%
COc1ccc(S(=O)(=O)CCC(=O)N2CCN(c3cccc(Cl)c3)CC2)cc1	/	2%	12%
COc1cc(N=Nc2cccc(S(N)(=O)=O)c2)c2ccccc2c1N	-2%[7.66 µM]	-1%	11µM*
Nc1ncnc2nc(SCC(=O)Nc3ccccc3F)[nH]c12	/	-4%	42%
Cc1cccc(C)c1-n1c(C)nn(CCOc2ccccc2)c1=O	2%	25%	4%
O=C(CN1C(=O)/C(=C/c2ccco2)SC1=S)Nc1ccc(O)c(C(=O)O)c1	/	2%	2%
O=C(O)c1cc(NN=C2CCN(Cc3ccccc3)CC2)ccc1Cl	/	-9%	-1%
O=C(c1ccccc1)c1ccc(Cn2cc(CCCO)nn2)cc1	/	13µM*	?
Cc1nc(SCC(=O)NC(=O)NCc2ccco2)nc(C)c1C	-3%	-3%	-3%
CCOC(=O)CSc1ncc(OC)c(Sc2ccc(OC)cc2)n1	2%	-1%	-11%
O=C(O)CCSc1nc2ccccc2s1	4%	-9%	1.8µM*
Cc1ccc(NC(=S)N2CCC(c3ccc(C)cc3)C2)cc1 (stereo not drawn)	/	20µM*	10µM*
COCCn1c(C)cc(/C=N/NC(=O)c2cccnc2)c1C	-1%	-4%	1%
Clc1ccc(CNC23CN4CN(CN(C4)C2)C3)c(Cl)c1	3%	-2%	-8%
O=C(CCCOc1ccccc1)N1CCN(c2ccc(F)cc2)CC1	17%	2%	?
CC(=O)c1ccc(OC2C=CC(c3ccc(Cl)cc3)OC2CO)cc1 (stereo not drawn)	/	-4%[10 µM]	21%[10 µM]
Cc1ccc(S(=O)(=O)N2CCN(C(=O)C3CCCC3)CC2)cc1C	/	-16%	7%
O=C(N/N=C/C1CC=CCC1)c1cc2ccccc2cc1O (stereo not drawn)	-1%	?	10µM*
Cc1onc(-c2ccccc2)c1C(=O)NC(=S)NNC(=O)c1ccco1	/	8%	-33%
Clc1ccc(-c2csc(NNC3=NCCCCC3)n2)cc1	1%	?	5.6µM*
Cc1cc(=O)[nH]c(=S)n1-c1ccccc1	0%	0%	-26%
NC(=O)c1nsnc1-c1ccccc1O	-5%	11%	22µM*
O=c1c2c(nc3c(-c4ccc(Cl)cc4)c[nH]n13)CCC2	0%	?	5µM*
SMILES	Luc counter	Gal4-VP16 FLuc	RORgamma inh
Cc1ccc(NS(=O)(=O)c2ccc(Br)s2)nc1	1%	-24%	-3%
O=c1c(CCc2ccccc2)nc2cnc(N3CCOCC3)nc2n1CCc1ccccc1	/	6%	-7%
O=C1c2ccccc2C(=O)C1c1ccc2ccccc2n1	-22%	4µM*	?
CCOCCCNC(=O)/C(C#N)=C/c1ccc([N+](=O)[O-])o1	-1%	1%	12%
O=C(NNC(=S)Nc1ccccc1)c1cccc(Br)c1	2%	-16%	-30%
O=C(Nc1nccs1)c1ccc(Br)c(S(=O)(=O)N2CCOCC2)c1	0%	?	13µM*
Cc1cccc(NC(=S)NNC(=O)CC(C)O)c1C (stereo not drawn)	-1%	-5%	?
COCCNC(=O)c1onc(CSc2ccc(C(C)C)cc2)c1C(=O)O	1%	-22%	-30%
Cc1nc(NC2CCCCC2)c2nc(-c3ccccc3)n(CCN3CCCCC3)c2n1	-5%	-10%	-4%
Cc1cccc(CS(=O)(=O)c2ncc(Cl)c(C(=O)NCc3ccc4c(c3)OCO4)n2)c1	/	3.2µM*	6.3µM*
C=CCNC(=S)Nc1ccc(N(C)C)cc1	/	?	11µM*
CCNC(=O)c1cccc(S(=O)(=O)N2CCCCCC2)c1	-2%	-8%	36%
O=C(NNC(=S)NC(=O)c1cccc([N+](=O)[O-])c1)c1ccc(Br)cc1	/	?	11µM*
CSCCC(NC(=O)c1cccc(C)c1)C(=O)OCC(=O)NC(=O)c1cccn1C (stereo not drawn)	/	28%	39%

Bioassay records: PubChem BioAssay, National Center for Advancing Translational Sciences (NCATS)
